Source: PubChem BioAssay (National Center for Advancing Translational Sciences (NCATS))
Shown are actives, neighbours in structure and some others; about 21% of the full set was active somewhere.
Sm TGR inh = qHTS Assay for the Inhibitors of Schistosoma Mansoni Peroxiredoxins; Potency, µM (series often up to 114 µM), inactives show at the top dose activity change, negative = inhibition, usual class: inhibitors; purified TGR, DTNB reduction, TNB absorbance 405 nm; AID 485364, 2010; 3% of 360,000 active; Schistosoma mansoni thioredoxin glutathione reductase (TGR), Q962Y6; further: potency means the concentration at half of the fitted maximal effect; on the % scale 0 is the no-effect control and ±100 the full control effect; nearly all actives have a fitted effect of over 60% in size
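TGR 20 nM + NADPH 100 uM (dispensed conc.), cpd preinc 15 min RT; start with NADPH (500 uM addition) then DTNB (15 mM addition). Kinetic TNB absorbance, 405 nm filter. Four-parameter Hill fit across titration.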
Pf growth 48h = Primary qHTS for delayed death inhibitors of the malarial parasite plastid, 48 hour incubation. P. falciparum luciferase growth in erythrocytes, 48 h. 5.9% of 310,000 active. Potency, µM (series often up to 28.7 µM), without a hit: top-dose activity change, negative = inhibition, usual class: inhibitors; further: potency means the concentration at half of the fitted maximal effect; on the % scale 0 is the no-effect control and ±100 the full control effect
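Parasite viability was followed by luminescence of a genomically integrated firefly luciferase. Cultures held 0.1% parasitemia at 2% hematocrit (final), incubated under 5% CO2 at 37 C.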
Pf growth 96h = Primary qHTS for delayed death inhibitors of the malarial parasite plastid, 96 hour incubation; P. falciparum luciferase reporter growth, 96 h; Potency, µM (top dose mostly 28.7 µM), for the others: at the highest dose activity change, negative = inhibition, usual class: inhibitors; 6.9% of 320,000 active; AID 504834, 2011; further: potency means the concentration at half of the fitted maximal effect; on the % scale 0 is the no-effect control and ±100 the full control effect
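Parasite growth measured via integrated firefly luciferase reporter in P. falciparum. Infected erythrocytes at 2% hematocrit, 0.05% parasitemia final were treated 96 hours at 37 C under 5% CO2, and luminescence was read.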
NS1 function inh = qHTS Assay for Inhibitors of Influenza NS1 Protein Function; Potency, µM (series often up to 46.1 µM), without a hit: at the top dose activity, positive = more growth; 0.4% of 270,000 active; calls by dose curve; further: potency means the concentration at half of the fitted maximal effect; actives are rising curves; nearly all actives have a fitted effect of over 50% in size
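A cell-based growth assay was used: compounds that relieve NS1-induced slow growth of budding yeast raise OD600. Assay medium was yeast nitrogen base with ammonium sulphate and -URA supplement, pH 6.0, with 2% galactose.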
CHX counter = Cycloheximide Counterscreen for Small Molecule Inhibitors of Shiga Toxin. cell reporter, cycloheximide protein synthesis inhibition counterscreen. max response, %. 12% of 300,000 active. AID 2314, 2010; in the data active means max response mostly above about 13%, no sharp cut-off; inactive means mostly below about 14%; further: read at 38.3 µM for the half of the compounds with a filed dose; 0% is about no effect
Shiga inhibitor = A qHTS for Small Molecule Inhibitors of Shiga Toxin; inhibition, % at 38.7 µM; 9.2% of 290,000 active; Vero cells, Shiga toxin protein synthesis inhibition reporter; in the data active means inhibition mostly above about 28%, no sharp cut-off; inactive means mostly below about 43%; further: 0% is about no effect
* marks the source's active call; other numbers are inactive results. Unless noted, the call rests on the fitted dose curve; in most records, active means well fitted curve in the direction sought with a large enough effect; inconclusive means small, poorly fitted or top-dose-only effect, or another doubt; inactive means no such curve, though single readings can be large; an effect the other way counts as inactive or inconclusive.

For COc1ccc(S(=O)(=O)N2CCOCC2)cc1Br the results were Pf growth 48h 2%, Pf growth 96h -12%, NS1 function inh 1%, CHX counter -2 and Shiga inhibitor -12.
Screening O=C(CCC(=O)N1CCSc2ccccc21)Nc1ccc(Cl)cc1 returned Sm TGR inh 0%.
Screening CCc1ccc(S(=O)(=O)NCc2csc(-c3cccnc3)n2)s1 returned Sm TGR inh -2%, Pf growth 48h 1%, Pf growth 96h 0.74µM*, NS1 function inh -163%, CHX counter 5 and Shiga inhibitor 5.
Screening Cc1ccc(-c2nn(-c3ccccc3)cc2/C=N/NC(=O)CSc2nnc(C)n2-c2ccccc2)cc1 returned Sm TGR inh 16%, Pf growth 48h inconclusive, Pf growth 96h -3%, NS1 function inh 24%, CHX counter 36* and Shiga inhibitor 54*.
O=C(COC(=O)CCc1ccc(S(=O)(=O)N2CCOCC2)cc1)NCc1ccc(Cl)cc1 was read as Sm TGR inh 10%, Pf growth 48h 16%, Pf growth 96h 16%, CHX counter -2 and Shiga inhibitor 17.
CC(C)Cn1c(-c2ccccc2Cl)nc2ccccc21 was read as Sm TGR inh 6%.
`CCN1CCCC1CN(Cc1cc2ccc(C)cc2[nH]c1=O)C(=S)Nc1cccc(OC)c1` (stereo not drawn) gave Sm TGR inh 4%, Pf growth 48h 10µM*, Pf growth 96h 15%, NS1 function inh -1%, CHX counter -2 and Shiga inhibitor -13.
For CC(C)N(C(=O)Cn1cc(SCC(=O)Nc2ccccc2C(F)(F)F)c2ccccc21)C(C)C the results were Sm TGR inh -1%.
O=C(CN1CCOCC1)Nc1nc(-c2ccc(Cl)cc2)cs1 was read as Sm TGR inh -11%, Pf growth 96h 8%, NS1 function inh -7%, CHX counter 17 and Shiga inhibitor 17.
Screening Cc1nc2ccc(C(=O)N3CCN(Cc4ccccc4)CC3)cc2[nH]1 returned Sm TGR inh 7%, Pf growth 48h 30%, Pf growth 96h 1%, NS1 function inh -2%, CHX counter 10 and Shiga inhibitor -13.
COc1cc(C2CC(c3cccs3)=NN2C(=O)CCl)ccc1OC(F)F (stereo not drawn) was read as Sm TGR inh 7.9µM*, Pf growth 48h inconclusive, Pf growth 96h inconclusive, NS1 function inh -15%, CHX counter 15 and Shiga inhibitor 63*.
CCCc1nc2ccc(NC(=O)c3ccco3)cc2c(=O)n1Cc1ccc(Cl)cc1 was read as Sm TGR inh -7%, Pf growth 48h 1.3µM*, Pf growth 96h inconclusive, NS1 function inh 15%, CHX counter 12 and Shiga inhibitor 41.
`COc1ccc(NS(=O)(=O)c2cccc(C(=O)N(C)Cc3ccc(SC)cc3)c2)cc1` gave Sm TGR inh -3%, Pf growth 48h inconclusive and Pf growth 96h inconclusive.
For CCOc1ccc(S(=O)(=O)O)c2cccnc12 the results were Pf growth 48h 4% and Pf growth 96h -11%.
Screening O=[N+]([O-])c1ccc(Oc2cnc3ccccc3n2)cc1 returned Sm TGR inh 3%, Pf growth 48h 28%, Pf growth 96h 35%, CHX counter 30 and Shiga inhibitor 84.
`COc1ccccc1[C@@H]1C(c2ccccc2)=NN(c2ccccc2)[C@H]1C(=O)N1CCOC1=O` gave CHX counter 3 and Shiga inhibitor 5.
Screening CCOC(=O)c1cc(-c2ccccc2)n(CCC(=O)N2CCN(c3ccccc3OC)CC2)c1C returned Sm TGR inh -2%, Pf growth 48h 9.3µM*, Pf growth 96h inconclusive, NS1 function inh -12%, CHX counter -5 and Shiga inhibitor -4.
For COc1cc2cccc(OC)c(=O)c2c(O)c1OC the results were Sm TGR inh -10%, Pf growth 48h 58%, Pf growth 96h 101%, NS1 function inh -4%, CHX counter 34* and Shiga inhibitor 23.
`COC(=O)C1=C(C)N(c2ccc(F)c(Cl)c2)C(=O)C1` gave Sm TGR inh 25µM*, Pf growth 48h inconclusive, Pf growth 96h 5%, NS1 function inh 9%, CHX counter 5 and Shiga inhibitor -8.
For COc1ccccc1NC(=O)c1c(NCc2ccc(C)o2)sc2c1CCC(C)C2 (stereo not drawn) the results were Sm TGR inh 32µM*.
Screening COc1ccc(OC)c(NC(=O)COCc2cc(-c3ccco3)on2)c1 returned Sm TGR inh -2%.
Screening CSc1ccccc1OCc1cc(C(=O)N(C)Cc2c(C)n[nH]c2C)no1 returned Sm TGR inh -4%, Pf growth 48h -14%, Pf growth 96h inconclusive, NS1 function inh 13%, CHX counter 14* and Shiga inhibitor 11.
CC1CCc2sc(C(=O)OCC(=O)NC(C)C)cc2C1 (stereo not drawn) was read as Sm TGR inh 3%, Pf growth 48h 9%, Pf growth 96h 39%, CHX counter 8 and Shiga inhibitor 22.
CCOC(=O)c1c(OCCO)nn(-c2ccccc2)c1N was read as Sm TGR inh -1%, Pf growth 48h 20%, Pf growth 96h -1%, CHX counter 6 and Shiga inhibitor 18.
`O=C(NCCC1CCCCN1S(=O)(=O)c1ccc(F)cc1)C(=O)NCc1ccccn1` (stereo not drawn) gave Sm TGR inh -3%, Pf growth 48h 0% and Pf growth 96h inconclusive.
For O=C(Nc1ccc(Oc2ccc(C(F)(F)F)cn2)c(Cl)c1)C1CC1 the results were Sm TGR inh -1%, Pf growth 48h inconclusive, Pf growth 96h 12µM*, CHX counter 5 and Shiga inhibitor 11.
`COc1cc(-c2c(-c3ccsc3)sc3ccccc23)cc(OC)c1OC` gave Sm TGR inh 2%, Pf growth 48h inconclusive and Pf growth 96h inconclusive.
CCOc1cc(-c2nc(-c3ccc(OC)cc3)no2)cc(OCC)c1OCC was read as Sm TGR inh -20%, Pf growth 48h 15%, Pf growth 96h inconclusive, NS1 function inh -7%, CHX counter -3 and Shiga inhibitor 29.
`CCNc1nc(=S)nc(NCc2ccccc2)[nH]1` gave Sm TGR inh 2%, Pf growth 48h -16%, Pf growth 96h -11%, CHX counter -2 and Shiga inhibitor -2.
Screening CC(=O)Oc1cc(C)c(OC(C)=O)c2ccccc12 returned Pf growth 48h 6.7µM* and Pf growth 96h 4.8µM*.
